SMILES strings stand for the structures. The source made the active and inactive calls. Rule for the calls: active = hit-call score of the fitted dose curve at least 0.9, where 1 is the maximum; inactive = score below 0.9.

Chain of Nuclear respiratory factor 1 (Homo sapiens) (Q16656 whole entry, looked up): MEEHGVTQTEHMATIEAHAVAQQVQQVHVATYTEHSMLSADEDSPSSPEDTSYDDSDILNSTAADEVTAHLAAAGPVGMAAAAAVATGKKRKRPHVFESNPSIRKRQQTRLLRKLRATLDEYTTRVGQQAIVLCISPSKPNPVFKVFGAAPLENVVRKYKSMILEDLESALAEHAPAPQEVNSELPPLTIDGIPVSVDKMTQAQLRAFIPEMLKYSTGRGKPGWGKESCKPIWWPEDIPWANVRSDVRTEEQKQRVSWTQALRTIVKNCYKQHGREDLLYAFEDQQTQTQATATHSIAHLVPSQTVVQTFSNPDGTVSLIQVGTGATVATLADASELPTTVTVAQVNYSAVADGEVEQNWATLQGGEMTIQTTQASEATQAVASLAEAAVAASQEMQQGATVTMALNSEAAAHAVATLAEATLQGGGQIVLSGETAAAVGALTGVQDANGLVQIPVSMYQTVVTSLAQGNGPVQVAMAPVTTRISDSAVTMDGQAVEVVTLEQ

This test concerns the target Nuclear respiratory factor 1 (Homo sapiens) (UniProt Q16656). The experiment in a line: ATG_NRF1_CIS: Attagene CIS-FACTORIAL HepG2 Assay for human Nuclear Respiratory Factor 1 (NRF1) Orphan Gene (AID 2282987). The conditions noted are these: HepG2 NRF1 cis-element reporter, Attagene multiplex; actives raise or lower the signal. How it is done: ATG_CIS is a cell-based, multiplexed-readout assay that uses HepG2, a human liver cell line, with measurements taken at 24 hours after chemical dosing in a 24-well plate.ATG_NRF1_CIS is one of 52 assay component(s) measured or calculated from the ATG_CIS assay. It is designed to make measurements of mRNA induction, a form of inducible reporter, as detected with fluorescence intensity signals by Reverse transcription polymerase chain reaction (RT-PCR) and Capillary electrophoresis technology.Data from the assay component ATG_NRF1_CIS was analyzed into 1 assay endpoint. This assay endpoint, ATG_NRF1_CIS, was analyzed with bidirectional fitting relative to DMSO as the negative control and baseline of activity. Using a type of inducible reporter, measures of mRNA for gain or loss-of-signal activity can be used to understand the reporter gene at the transcription factor-level as they relate to the gene NRF1. Furthermore, this assay endpoint can be referred to as a primary readout, because this assay has produced multiple assay endpoints where this one serves a reporter gene function. To generalize the intended target to other relatable targets, this assay endpoint is annotated to the dna binding intended target family, where the subfamily is nuclear respiratory factors.
Human liver HepG2 cells are transiently transfected with multiple reporter transcription units (MRTUs) in 6-well plates using FuGene 6 reagent (Roche; 3 ml FuGene/1 mg DNA). The MRTU constructs are regulated by a cis-regulating element (promoter). […] A major difference between the CIS and TRANS system is that in CIS activities of endogenous TFs are measured, whereas the TRANS assay evaluates changes in activities of exogenous, chimeric NR-Gal4 proteins. […] At the end of 24 hour incubation, total RNA was isolated using TriZol reagent (Invitrogen). The isolated RNA is then reverse-transcribed using oligo(dT) primer and Mo-MLV reverse transcriptase (Invitrogen) with DNAse I (Ambion) treatment for 30 min. The one-tenth of the produced cDNA was amplified by PCR using Taq DNA polymerase (Invitrogen) and two reporter sequence-specific primers. The PCR products were fluorescently labeled by primer extension with 6-arboxyfluorescein (6-FAM) 5'-labeled reporter sequence-specific primer (2 min at 95 C, 20 s at 68 C and 10 min at 72 C) and these products were digested with 5U of HpaI (New England Biolabs) for 2h at 37 C. The fragments were purified using Qiaquick PCR columns (Qiagen), analyzed on an ABI 3130xL genetic analyzer (Applied Biosystems) with peak positions identified by using a set of X-rhodamine (ROX)-labeled MapMarker1000 molecular weight standards (BioVentures). The raw capillary electrophoresis data was processed using Attagraph software (Attagene).
For `CN(C)N`, the molecule was classed as inactive.
On to `S=c1[nH]c2ccccc2[nH]1`, for which the molecule was called inactive.
Take `COCC(=O)N(c1c(C)cccc1C)N1CCOC1=O`: the call was inactive.
Same read-out and setting: the result for `CCC(C)c1cc([N+](=O)[O-])cc([N+](=O)[O-])c1OC(=O)C=C(C)C` (stereo not given) reads “inactive”; that for `CCOP(O)OCC`, “inactive”; that for `Cc1ccc(C)c2ccccc12`, “inactive”.
On the same count and under the same terms, for `c1ccc(P(c2ccccc2)c2ccccc2)cc1` the value was “inactive”.
As to `CCOC(=O)COc1ccc(Cl)cc1Cl`, the outcome was inactive.
For `COC(=O)c1ccccc1S(=O)(=O)NC(=O)Nc1nc(C)cc(C)n1`, the outcome was inactive.
The AC50 is the concentration at which the activity in the assay is half-maximal. On to `Oc1ccc(C2(c3ccc(O)cc3)c3ccccc3-c3ccccc32)cc1`, for which the AC50 was 19.1 µM (active).
For the molecule `CC(=O)c1cc2c(cc1C)C(C)(C)C(C)CC2(C)C` (stereo not given), the call was inactive.
As to `O=C(CCl)c1ccccc1`, the AC50 was 54.4 µM (active).
As to `O=[N+]([O-])O.O=[N+]([O-])O.[Cd]`, the AC50 is 4.62 µM (active).
On to `O=[N+]([O-])C=Cc1ccccc1`, for which the AC50 is 38.5 µM (active).
Turning to `C=CCO`, the result was inactive.
The same measure, in the same setting: the result for `O=C(O)CCCc1ccc(N(CCCl)CCCl)cc1` reads “inactive”; that for `COC(C)(C)CCC[C@H](C)C/C=C/C(C)=C/C(=O)OC(C)C`, “inactive”.
Consider `CC(C)(c1cc(Cl)c(O)c(Cl)c1)c1cc(Cl)c(O)c(Cl)c1`, for which the outcome was inactive.
On the same count and under the same terms, for `[Cl-].[Cl-].[Cl-].[Yb+3]` the value was “inactive”; for `CCOP(=O)(OCC)OCC`, “inactive”.
With `O=[N+]([O-])c1ccc(Cl)cc1`, the molecule was classed as inactive.
In the case of `CC[N+](=O)[O-]`, the result was inactive.
Consider `CC(C)(C)C(O)C(Oc1ccc(-c2ccccc2)cc1)n1cncn1` (stereo not given), for which the molecule was called inactive.
As for `O=S(=O)(c1ccccc1)c1ccccc1`, the molecule was classed as inactive.
The same measure, in the same setting: the result for `c1ccc2c(c1)CCCC2` reads “inactive”; that for `O=S(=O)(O)O`, “inactive”; that for `O=C(O)COc1ccccc1`, “inactive”.
On the same count and under the same terms, for `Nc1ccccc1` the value was “inactive”; for `CCC(=O)c1ccc(Cl)cc1`, “inactive”.
The same measure, in the same setting: for `O=CNC(N1CCN(C(NC=O)C(Cl)(Cl)Cl)CC1)C(Cl)(Cl)Cl` (stereo not given) the value was “inactive”.
On to `[Cl][Sb]([Cl])[Cl]`, for which the result was inactive.
Regarding `C=CC(=O)OC`, the molecule was classed as inactive.
Take `CNC(=N[N+](=O)[O-])NCC1CCOC1` (stereo not given): the molecule was called inactive.
Regarding `COc1ncc(F)c2nc(S(=O)(=O)Nc3c(F)cccc3F)nn12`, the call was inactive.
The same measure, in the same setting: the result for `N#Cc1cc(I)c(O)c(I)c1` reads “inactive”; that for `Nc1c(Cl)c(Cl)c(Cl)c(Cl)c1Cl`, “inactive”; that for `CCC(Br)(CC)C(=O)NC(N)=O`, “inactive”.
The same measure, in the same setting: the result for `CC(C)COP(=O)(OCC(C)C)OCC(C)C` reads “inactive”; that for `CC1CCCC1.[C-]#[O+].[C-]#[O+].[C-]#[O+].[Mn]`, “inactive”; that for `Nc1ccc(-c2ccc(N)c(N)c2)cc1N`, “inactive”.

Values taken from PubChem BioAssay (EPA / NIEHS).
